# Measurements taken from PubChem BioAssay.
# Active and inactive are the calls of the source.
# Tests used:
# [1] = test system: PRMT1 (protein arginine N-methyltransferase 1); experiment: small molecules binding arginine methyltransferase PRMT1 – biochemical, small-molecule microarray, 635 nm fluorescence, primary screen (AID 1088); conditions: higher = more signal;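 note: binding of Prmt1 protein to compounds spotted on small-molecule microarray slides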
# [2] = growth effects on S. cerevisiae YJM789 – YJM789 clinical isolate, OD600, 24 h, basal, primary screen (AID 1089); conditions: higher = more signal, called active from +8 up or from −8 down;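 note: growth of clinical yeast isolate S. cerevisiae YJM 789 seeded 1000 cells per well; test concentration not given here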
# [3] = S. pombe growth modifiers, basal conditions – strain 972, OD600, 24 h, no modulator, primary screen (AID 1090);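 note: basal condition with compound alone and no growth modifier present; test concentration not given here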; conditions: S. pombe 972 growth, higher = more signal, called active from +8 up or from −8 down
# [4] = budding yeast growth modifiers under rapamycin – strain BY4716, OD600, 96 h, primary screen (AID 1091); note: test concentration not given here; conditions: S. cerevisiae BY4716 + rapamycin, higher = more signal, called active from +8 up or from −8 down
# [5] = target: Torsin-1A-interacting protein 2 (Homo sapiens) (UniProt Q8NFQ8); experiment: small molecules binding lysate-expressed LULL1 – cell lysate, human LULL1 lysate, 635/667 nm fluorescence, primary screen (AID 1092); conditions: small-molecule microarray, hLULL1 lysate binding, 635 nm fluorescence; higher = more signal;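 note: probe is lysate of COS7 cells overexpressing human LULL1; score merges per-feature 667 nm fluorescence with signal-to-noise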
# [6] = optical density change of DRC41 E. coli – strain DRC41, OD650, 24 h, E. coli filamentation project, primary screen (AID 1093);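 note: MC1000 strain lacking acrAB efflux and sulA so SOS filamentation is blocked; test concentration not given here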; conditions: E. coli DRC41 growth, higher = more signal, called active from +8 up or from −8 down
# [7] = probe aLefty2 binding to arrayed compounds – biochemical, biotinylated probe, 635/667 nm fluorescence, primary screen (AID 1094); conditions: small-molecule microarray, higher = more signal;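 note: score merges spot fluorescence near 667 nm with spot signal-to-noise ratio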
# [8] = test system: Noggin (protein binding on small-molecule microarray); experiment: small molecules binding Noggin protein – biochemical, 635/667 nm fluorescence, primary screen (AID 1095); conditions: 635 nm fluorescence, higher = more signal;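 note: score merges 667 nm feature fluorescence with signal to noise over triplicate slides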
# [9] = target: Neurogenic locus notch homolog protein 3 (Homo sapiens) (UniProt Q9UM47); experiment: small molecules binding NOTCH3 protein – biochemical, 635/667 nm fluorescence, primary screen (AID 1096); conditions: small-molecule microarray, 635 nm fluorescence, higher = more signal
# [10] = probe aEGFR binding to arrayed compounds – biochemical, biotinylated probe, 635/667 nm fluorescence, primary screen (AID 1097); conditions: small-molecule microarray, higher = more signal;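 note: probe is a biotinylated anti-EGFR antibody binding compounds printed on slides; score combines fluorescence near 667 nm and signal to noise of each spot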
# [11] = test system: Plasmodium falciparum Sir2 (PF13_0152, Sir2A); experiment: Plasmodium falciparum Sir2A binding compounds – biochemical, small-molecule microarray, 635 nm fluorescence, primary screen (AID 1098); conditions: fluorescence 635 nm, higher = more signal;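 note: score merges spot fluorescence intensity with its signal-to-noise ratio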
# [12] = probe aDKK1 binding to arrayed compounds – biochemical, biotinylated probe, 635/667 nm fluorescence, primary screen (AID 1099); conditions: small-molecule microarray, higher = more signal;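 note: score merges 667nm spot fluorescence with signal to noise across triplicate slides; reference of the scale not given here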
# [13] = probe aCHRDL2 binding to arrayed compounds – biochemical, biotinylated probe, 635/667 nm fluorescence, primary screen (AID 1100); conditions: small-molecule microarray, higher = more signal
# [14] = change in splice reporter luminescence, either direction, cell-based, HEK293, spliceosome inhibition project, primary screen (AID 1101); conditions: HEK293 splicing luciferase reporter, 24 h, higher = more signal, called active from +8 up or from −8 down;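 note: HEK293 cells carrying a splicing-competent luciferase reporter gene; test concentration not given here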
# [15] = target: Fibroblast growth factor 10 (Homo sapiens) (UniProt O15520); experiment: compounds binding fibroblast growth factor 10 – biochemical, small-molecule microarray, 635 nm fluorescence, primary screen (AID 1102); conditions: FGF10 binding, fluorescence 635 nm, higher = more signal
# [16] = test system: glycogen synthase kinase-3 (GSK3A per assay name; protocol says GSK3B); experiment: compounds binding glycogen synthase kinase-3 – biochemical, small-molecule microarray, 635 nm fluorescence, GSK3A, primary screen (AID 1103); conditions: fluorescence 635 nm, higher = more signal; note: the record names both GSK3A and GSK3B
# [17] = target: Epidermal growth factor receptor (Homo sapiens) (UniProt P00533); experiment: compounds binding epidermal growth factor receptor – biochemical, small-molecule microarray, 635 nm fluorescence, primary screen (AID 1104); conditions: EGFR binding, higher = more signal;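 note: score merges 667 nm emission intensity with spot signal to noise over triplicate slides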
# [18] = target: Follistatin-related protein 3 (Homo sapiens) (UniProt O95633); experiment: compounds binding follistatin-related protein 3 – biochemical, small-molecule microarray, 635 nm fluorescence, primary screen (AID 1105); conditions: FSTL3 binding, higher = more signal;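 note: score merges emission near 667 nm and signal to noise per printed spot across three slides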
# [19] = target: Dickkopf-related protein 1 (Homo sapiens) (UniProt O94907); experiment: small molecules binding DKK1 protein – biochemical, small-molecule microarray, 635 nm fluorescence scan, primary screen (AID 1106); conditions: higher = more signal;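 note: score merges emission near 667 nm with signal to noise over three replicate slides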
# [20] = test system: Inhibin beta A chain (activin A); experiment: small molecules binding activin A – biochemical, small-molecule microarray, 635 nm fluorescence scan, primary screen (AID 1107); conditions: INHBA, higher = more signal;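 note: mouse activin A protein probed at 4.33 µg/mL on printed slides; score merges bound-protein fluorescence near 667 nm with spot signal-to-noise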
# Sequence of Neurogenic locus notch homolog protein 3 (Homo sapiens) (Q9UM47 whole entry, looked up): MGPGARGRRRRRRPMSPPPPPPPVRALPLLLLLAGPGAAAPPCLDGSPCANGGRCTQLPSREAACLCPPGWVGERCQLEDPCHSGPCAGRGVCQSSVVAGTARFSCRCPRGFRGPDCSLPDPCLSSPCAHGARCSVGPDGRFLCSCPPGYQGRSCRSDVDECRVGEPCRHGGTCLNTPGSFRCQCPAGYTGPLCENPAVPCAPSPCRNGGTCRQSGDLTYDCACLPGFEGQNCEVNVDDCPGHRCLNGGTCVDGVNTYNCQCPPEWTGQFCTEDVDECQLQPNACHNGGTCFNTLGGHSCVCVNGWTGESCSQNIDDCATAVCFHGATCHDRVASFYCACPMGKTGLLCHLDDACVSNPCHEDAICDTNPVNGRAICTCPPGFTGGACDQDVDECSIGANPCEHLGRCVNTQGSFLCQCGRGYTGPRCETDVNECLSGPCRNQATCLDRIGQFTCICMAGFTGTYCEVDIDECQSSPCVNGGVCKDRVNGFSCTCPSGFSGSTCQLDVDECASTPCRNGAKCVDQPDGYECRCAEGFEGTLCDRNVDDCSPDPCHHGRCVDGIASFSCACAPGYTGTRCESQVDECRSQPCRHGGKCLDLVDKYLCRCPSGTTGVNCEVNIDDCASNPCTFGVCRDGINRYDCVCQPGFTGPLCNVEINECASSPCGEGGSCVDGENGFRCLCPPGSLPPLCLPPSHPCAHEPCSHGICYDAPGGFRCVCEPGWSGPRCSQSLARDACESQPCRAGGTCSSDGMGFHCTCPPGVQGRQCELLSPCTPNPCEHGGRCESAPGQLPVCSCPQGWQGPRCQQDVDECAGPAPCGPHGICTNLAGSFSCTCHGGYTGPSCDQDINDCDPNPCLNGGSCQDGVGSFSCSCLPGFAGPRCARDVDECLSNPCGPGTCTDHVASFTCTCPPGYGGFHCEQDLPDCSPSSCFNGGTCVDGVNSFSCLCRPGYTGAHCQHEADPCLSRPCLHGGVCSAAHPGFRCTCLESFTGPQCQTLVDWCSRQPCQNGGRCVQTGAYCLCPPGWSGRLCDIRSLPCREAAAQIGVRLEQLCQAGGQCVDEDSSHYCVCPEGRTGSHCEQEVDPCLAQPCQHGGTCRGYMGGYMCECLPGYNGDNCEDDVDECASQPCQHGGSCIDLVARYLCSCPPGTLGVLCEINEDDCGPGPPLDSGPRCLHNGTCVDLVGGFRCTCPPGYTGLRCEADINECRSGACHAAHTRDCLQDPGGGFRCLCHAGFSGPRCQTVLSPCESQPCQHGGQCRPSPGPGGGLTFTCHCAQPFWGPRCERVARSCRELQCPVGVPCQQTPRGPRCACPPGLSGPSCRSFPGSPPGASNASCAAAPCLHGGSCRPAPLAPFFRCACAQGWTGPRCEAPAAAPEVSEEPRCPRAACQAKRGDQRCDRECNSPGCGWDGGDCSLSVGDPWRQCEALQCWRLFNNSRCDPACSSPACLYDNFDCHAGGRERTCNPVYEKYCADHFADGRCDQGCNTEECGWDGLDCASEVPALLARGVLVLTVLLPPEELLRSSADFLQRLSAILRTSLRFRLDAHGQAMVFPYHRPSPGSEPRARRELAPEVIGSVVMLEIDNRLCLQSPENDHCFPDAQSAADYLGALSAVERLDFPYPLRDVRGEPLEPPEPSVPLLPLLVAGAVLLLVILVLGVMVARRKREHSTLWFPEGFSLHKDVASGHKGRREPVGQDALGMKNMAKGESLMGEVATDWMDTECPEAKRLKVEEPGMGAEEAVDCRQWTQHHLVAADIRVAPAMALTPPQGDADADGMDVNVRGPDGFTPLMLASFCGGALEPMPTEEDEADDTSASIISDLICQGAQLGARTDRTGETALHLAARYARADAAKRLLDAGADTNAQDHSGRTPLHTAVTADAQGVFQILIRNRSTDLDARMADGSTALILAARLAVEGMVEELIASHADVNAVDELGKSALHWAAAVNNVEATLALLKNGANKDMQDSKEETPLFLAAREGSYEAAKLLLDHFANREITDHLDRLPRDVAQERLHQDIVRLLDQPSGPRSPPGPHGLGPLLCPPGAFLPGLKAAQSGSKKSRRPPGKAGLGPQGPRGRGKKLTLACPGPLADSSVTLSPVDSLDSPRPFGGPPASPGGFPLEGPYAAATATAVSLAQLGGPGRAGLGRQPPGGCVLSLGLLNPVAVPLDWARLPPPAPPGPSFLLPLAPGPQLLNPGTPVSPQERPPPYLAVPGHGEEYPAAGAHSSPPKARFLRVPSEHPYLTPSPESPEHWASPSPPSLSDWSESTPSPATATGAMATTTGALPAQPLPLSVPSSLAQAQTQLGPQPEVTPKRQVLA
# Sequence of Epidermal growth factor receptor (Homo sapiens) (P00533 whole entry, looked up): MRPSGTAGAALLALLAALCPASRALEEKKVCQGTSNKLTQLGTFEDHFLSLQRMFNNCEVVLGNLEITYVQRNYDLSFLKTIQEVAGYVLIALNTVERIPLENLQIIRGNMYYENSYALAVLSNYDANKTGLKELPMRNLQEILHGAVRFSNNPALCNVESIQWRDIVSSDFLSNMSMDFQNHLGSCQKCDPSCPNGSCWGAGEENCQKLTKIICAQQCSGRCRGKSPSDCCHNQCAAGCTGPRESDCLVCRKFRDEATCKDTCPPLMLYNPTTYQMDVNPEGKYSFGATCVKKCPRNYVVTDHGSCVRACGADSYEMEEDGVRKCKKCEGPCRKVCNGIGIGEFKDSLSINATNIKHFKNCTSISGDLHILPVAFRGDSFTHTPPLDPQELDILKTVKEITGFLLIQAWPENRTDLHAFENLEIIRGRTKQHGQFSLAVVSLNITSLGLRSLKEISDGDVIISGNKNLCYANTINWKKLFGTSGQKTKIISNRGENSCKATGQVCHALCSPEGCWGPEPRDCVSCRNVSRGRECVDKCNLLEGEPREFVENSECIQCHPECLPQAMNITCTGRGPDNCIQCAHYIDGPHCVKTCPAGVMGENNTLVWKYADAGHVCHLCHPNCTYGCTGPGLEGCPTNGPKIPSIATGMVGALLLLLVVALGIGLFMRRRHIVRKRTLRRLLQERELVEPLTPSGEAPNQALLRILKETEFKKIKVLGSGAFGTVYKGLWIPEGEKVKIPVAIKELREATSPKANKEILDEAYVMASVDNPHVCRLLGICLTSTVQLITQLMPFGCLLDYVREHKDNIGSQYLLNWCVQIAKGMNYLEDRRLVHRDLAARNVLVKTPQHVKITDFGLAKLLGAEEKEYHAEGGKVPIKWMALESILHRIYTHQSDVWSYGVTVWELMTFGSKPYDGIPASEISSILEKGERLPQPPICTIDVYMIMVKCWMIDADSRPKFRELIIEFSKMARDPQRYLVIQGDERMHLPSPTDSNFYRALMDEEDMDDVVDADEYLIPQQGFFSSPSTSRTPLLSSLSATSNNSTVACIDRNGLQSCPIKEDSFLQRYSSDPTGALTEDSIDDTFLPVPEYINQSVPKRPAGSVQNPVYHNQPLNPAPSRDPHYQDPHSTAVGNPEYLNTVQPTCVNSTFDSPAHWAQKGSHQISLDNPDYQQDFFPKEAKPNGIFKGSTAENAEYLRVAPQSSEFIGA
# Sequence of Dickkopf-related protein 1 (Homo sapiens) (O94907 whole entry, looked up): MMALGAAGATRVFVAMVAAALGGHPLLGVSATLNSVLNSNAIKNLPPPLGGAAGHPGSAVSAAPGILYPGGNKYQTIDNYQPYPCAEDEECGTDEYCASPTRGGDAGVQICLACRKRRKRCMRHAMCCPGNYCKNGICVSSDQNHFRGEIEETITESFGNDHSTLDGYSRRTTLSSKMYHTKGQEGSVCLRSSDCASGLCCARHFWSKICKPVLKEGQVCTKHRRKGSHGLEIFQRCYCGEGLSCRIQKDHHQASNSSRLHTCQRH
# Sequence of Torsin-1A-interacting protein 2 (Homo sapiens) (Q8NFQ8 whole entry, looked up): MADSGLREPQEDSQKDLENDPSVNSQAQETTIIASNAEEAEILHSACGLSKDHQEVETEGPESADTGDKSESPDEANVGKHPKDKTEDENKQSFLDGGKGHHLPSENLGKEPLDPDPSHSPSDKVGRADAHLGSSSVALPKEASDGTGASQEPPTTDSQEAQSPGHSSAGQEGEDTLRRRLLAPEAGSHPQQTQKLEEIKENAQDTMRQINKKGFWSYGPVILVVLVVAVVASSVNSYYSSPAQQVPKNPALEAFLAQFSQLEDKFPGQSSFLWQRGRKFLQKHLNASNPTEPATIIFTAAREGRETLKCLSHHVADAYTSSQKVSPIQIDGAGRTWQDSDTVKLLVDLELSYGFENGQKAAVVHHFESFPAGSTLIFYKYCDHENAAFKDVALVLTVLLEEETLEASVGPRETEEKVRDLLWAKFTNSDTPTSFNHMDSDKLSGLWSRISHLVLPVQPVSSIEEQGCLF
# Sequence of Follistatin-related protein 3 (Homo sapiens) (O95633 whole entry, looked up): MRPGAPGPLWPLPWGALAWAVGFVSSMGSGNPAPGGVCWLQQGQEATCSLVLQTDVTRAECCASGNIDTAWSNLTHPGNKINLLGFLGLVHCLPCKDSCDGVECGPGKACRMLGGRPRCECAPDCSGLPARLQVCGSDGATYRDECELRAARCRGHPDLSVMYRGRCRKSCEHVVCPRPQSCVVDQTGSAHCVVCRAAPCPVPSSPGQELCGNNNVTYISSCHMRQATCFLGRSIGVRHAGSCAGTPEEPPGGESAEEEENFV
# Sequence of Fibroblast growth factor 10 (Homo sapiens) (O15520 whole entry, looked up): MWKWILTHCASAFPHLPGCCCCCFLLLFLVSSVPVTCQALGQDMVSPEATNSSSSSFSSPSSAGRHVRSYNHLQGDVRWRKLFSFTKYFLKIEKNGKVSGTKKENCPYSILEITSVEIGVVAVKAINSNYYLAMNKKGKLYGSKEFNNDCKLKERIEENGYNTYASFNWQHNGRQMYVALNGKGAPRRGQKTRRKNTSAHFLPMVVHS
SMILES,composite z-score [1],z-score [2],z-score [3],z-score [4],composite z-score [5],z-score [6],composite z-score [7],composite z-score [8],composite z-score [9],composite z-score [10],composite z-score [11],composite z-score [12],composite z-score [13],z-score [14],composite z-score [15],composite z-score [16],composite z-score [17],composite z-score [18],composite z-score [19],composite z-score [20]
COC(=O)CC=C[C@@H](C)[C@@H](C=NOC[C@@H](O)[C@H]1O[C@@H]2OC(C)(C)O[C@@H]2[C@H]1O)OC,0.297,0.439 (inactive),0.429 (inactive),0.303 (inactive),0.31,-0.125 (inactive),-0.183,0.505,0.845,0.0536,0.42,-0.0276,-0.673,-0.123 (inactive),0.247,0.589,0.496,0.115,0.56,-0.16
CCN1C(=O)[C@H]2[C@H]3[C@H](O)[C@H](O)CC(=NOC[C@@H](O)COCc4ccco4)[C@H]3CC[C@H]2C1=O,1.21,-0.0365 (inactive),-0.258 (inactive),-0.0439 (inactive),0.327,0.316 (inactive),-0.339,1.79,0.0738,-0.099,0.667,-1,-2.16,0.0809 (inactive),-0.169,0.797,0.816,0.757,1.39,1.45
COC(=O)[C@@H]1CC[C@H](C)[C@@H](c2ccc(Br)cc2)N1,-2.1,0.826 (inactive),0.771 (inactive),1.08 (inactive),1.24,0.532 (inactive),0.195,-0.265,-1.19,-0.044,-0.725,0.297,0.321,-0.181 (inactive),-0.0529,-0.879,0.377,-0.391,0.187,0.894
CC(=O)OC[C@H]1O[C@H](C#CCCc2ccccc2)C=C[C@@H]1OC(C)=O,0.374,0.664 (inactive),-2.4 (inactive),-0.116 (inactive),1.38,0.396 (inactive),0.0092,0.57,0.341,-0.021,1.05,-0.0993,-0.438,0.181 (inactive),0.787,-0.113,0.187,0.981,1.02,0.309
COC(=O)C1=C(C)N(Cc2ccccc2)C2=C3C(=O)OCC[C@@H]3[C@@](O)(C(=O)OC)C(=O)N2[C@@H]1c1ccccc1,-0.737,0.833 (inactive),-0.992 (inactive),-0.265 (inactive),0.0296,0.659 (inactive),-0.0342,0.454,0.542,0.0035,0.126,-0.117,-0.538,-0.403 (inactive),0.325,0.51,0.526,0.495,0.563,0.312
CON(C)C(=O)c1nnc2c(n1)[nH]c1ccccc12,0.194,-0.545 (inactive),0.577 (inactive),-0.298 (inactive),0.3,0.816 (inactive),-0.0931,0.586,0.483,-0.121,0.214,0.256,-0.0786,-0.562 (inactive),0.692,0.217,0.319,0.651,0.377,0.221
COc1ccc(COC(=O)NN=C2C[C@@H](O)[C@@H](O)[C@@H]3[C@@H]4C(=O)N(C[C@@H]5CCCO5)C(=O)[C@@H]4CC[C@H]23)cc1,-0.478,-0.0944 (inactive),0.247 (inactive),-0.0457 (inactive),0.43,-0.5 (inactive),0.258,-0.809,-0.398,-0.211,-0.321,1,1.26,0.0734 (inactive),-0.494,-0.797,-0.211,-1,-0.746,0.229
COC(=O)CC=C1c2ccccc2[C@H](OC)[C@H]1C,-0.32,0.649 (inactive),0.863 (inactive),0.387 (inactive),-0.655,0.194 (inactive),-0.0732,0.189,-0.562,-0.0657,-0.0214,-0.314,-0.624,0.0124 (inactive),0.0785,-0.234,0.33,0.0242,0.485,1.05
COC(=O)[C@H](C)NC(=O)CCC1CC(OC(=O)NCCc2ccc(F)cc2)CC2(CCCC(COC(=O)NCCOc3ccccc3)O2)O1 (stereo not given in full),1.46,-0.233 (inactive),0.927 (inactive),1.12 (inactive),2.64,0.219 (inactive),-0.0073,0.724,1.06,-0.106,0.612,-0.244,-0.224,0.587 (inactive),0.762,1.01,0.538,0.781,0.652,-0.455
CCOC(=O)[C@H](CC(C)C)NC(=O)CCC1CC(OC(=O)NCc2ccc3c(c2)OCO3)CC2(CCCC(COC(=O)NCc3ccccc3)O2)O1 (stereo not given in full),0.974,0.177 (inactive),1.12 (inactive),0.0835 (inactive),1.83,0.314 (inactive),-0.124,0.684,0.845,-0.0978,0.58,-0.197,-0.495,-0.403 (inactive),0.713,0.486,0.316,0.675,0.425,-0.0973
